In the library only some 21% were active in any assay of this set; here they are far more common.
Cycloheximide cs – counter-screen hit for Shiga toxin inhibitors, cycloheximide. hit rate 12% among 300,000. cell reporter, cycloheximide protein synthesis inhibition counterscreen. AID 2314. max response, %; in the data active = max response mostly above about 13%, no sharp cut-off; inactive = mostly below about 14%; note: read at 38.3 µM for the half of the compounds with a filed dose; 0% is about no effect
NS1 function inh – influenza NS1 inhibition. Potency, µM (doses to about 46.1 µM), for inactives: top-dose activity, positive = more growth. hit rate 0.4% among 270,000. AID 2326; calls by dose curve; note: potency is the fitted concentration of half-maximal effect; actives are rising curves; nearly all actives have a fitted effect of over 50% in size
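In this qHTS, NS1 from influenza A is expressed in budding yeast, where it slows growth. Cells are switched from glucose to 2% galactose medium (pH 6.0, -URA), treated with compound, and growth recovery is read at OD600.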
Pf growth 48h – inhibits P. falciparum growth in the first generation, 48 h; P. falciparum luciferase growth in erythrocytes, 48 h; Potency, µM (top dose mostly 28.7 µM), for inactives: at the top dose activity change, negative = inhibition, actives largely listed as inhibitors; hit rate 5.9% among 310,000; note: potency is the fitted concentration of half-maximal effect; % is set by controls: 0 for no effect and ±100 for the full control effect
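First compound was added to culture medium, then infected red cells at 0.1% parasitemia and 2% hematocrit (final). After incubation at 37 C under 5% CO2, luciferase detection reagent was dispensed and light output recorded.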
Giardia FBPA inh – Giardia lamblia aldolase inhibition; A8B2U2; purified Giardia FBPA; Potency, µM (top dose mostly 59.6 µM), for the others: at the top dose activity, negative = inhibition, most hits filed as inhibitors; hit rate 0.71% among 290,000; AID 2451; note: potency is the fitted concentration of half-maximal effect; % is set by controls: 0 for no effect and ±100 for the full control effect; nearly all actives have a fitted effect of over 55% in size
Target sequence (A8B2U2 whole entry, looked up): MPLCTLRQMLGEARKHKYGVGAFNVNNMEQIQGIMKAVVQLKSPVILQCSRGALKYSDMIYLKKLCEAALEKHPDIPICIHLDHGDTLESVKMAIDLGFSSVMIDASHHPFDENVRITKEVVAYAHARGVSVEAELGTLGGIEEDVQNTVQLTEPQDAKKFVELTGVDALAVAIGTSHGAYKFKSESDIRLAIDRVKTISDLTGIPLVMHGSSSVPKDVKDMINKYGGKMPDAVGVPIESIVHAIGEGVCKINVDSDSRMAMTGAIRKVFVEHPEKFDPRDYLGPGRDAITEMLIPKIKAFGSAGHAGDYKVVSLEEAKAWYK
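40 nM FBPA preincubated 10 min at RT with compound (up to 57.5 uM final), then substrate plus GAPDH/TPI/NAD/arsenate coupling and diaphorase/resazurin added. Fluorescence read after 20 min at RT, 525/598 nm.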
Shiga toxin inh – Shiga toxin inhibition. hit rate 9.2% among 290,000. Vero cells, Shiga toxin protein synthesis inhibition reporter. AID 2315. inhibition, % at 38.7 µM; in the data active = inhibition mostly above about 28%, no sharp cut-off; inactive = mostly below about 43%; note: 0% is about no effect
Pf growth 96h – P. falciparum growth inhibition at 96 hours; P. falciparum luciferase reporter growth, 96 h; Potency, µM (top dose mostly 28.7 µM), for the others: top-dose activity change, negative = inhibition, usual class: inhibitors; hit rate 6.9% among 320,000; AID 504834; note: potency is the fitted concentration of half-maximal effect; % is set by controls: 0 for no effect and ±100 for the full control effect
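Delayed-death screen, second-generation endpoint: infected erythrocytes, 2% hematocrit, 0.05% parasitemia final; 96 hours at 37 C, 5% CO2; luciferase detection reagent; luminescence decrease equals reduced growth.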
Active calls of the source: *. Unless noted, calls come from the whole dose curve; as a rule, active = well fitted curve in the direction sought with a large enough effect; inconclusive = small, poorly fitted or top-dose-only effect, or another doubt; inactive = no such curve, though single readings can be large; an effect the other way counts as inactive or inconclusive.

For O=C(O)[C@H](/C=C\c1ccccc1)c1ccccc1 the results were NS1 function inh 8%.
Screening O=C(Nc1ccc(N2CCCCC2)cc1)c1ccc(F)cc1F returned Cycloheximide cs 42*, NS1 function inh -1%, Pf growth 48h 69%, Giardia FBPA inh 0%, Shiga toxin inh 45* and Pf growth 96h 447%.
Screening Cc1occc1C(=O)N/N=C/C1=C(N2CCOCC2)C(=C\c2ccc(Cl)cc2)/CC1 returned Cycloheximide cs 24*, NS1 function inh 14%, Pf growth 48h 19%, Giardia FBPA inh 0%, Shiga toxin inh 13 and Pf growth 96h 60%.
`COc1ccc(CN2C(=O)c3ccccc3C2C(=O)NCC2CCCO2)c(OC)c1` (stereo not given) gave Cycloheximide cs 8, NS1 function inh -2%, Pf growth 48h -9%, Giardia FBPA inh -13%, Shiga toxin inh -7 and Pf growth 96h 4.7µM*.
For O=C(NNC(=O)c1c(F)cccc1F)c1ccccc1-n1cccc1 the results were Cycloheximide cs -4, Pf growth 48h 4%, Giardia FBPA inh 2%, Shiga toxin inh 4 and Pf growth 96h 56%.
`CCOC(=O)C1CCCN(C(=O)Cn2nc(C)c3c(C)n(-c4ccccc4)nc3c2=O)C1` (stereo not given) gave Cycloheximide cs -1, NS1 function inh 6%, Pf growth 48h inconclusive, Giardia FBPA inh 1%, Shiga toxin inh -10 and Pf growth 96h -12%.
Screening COc1ccc(C2=NN(C(=O)c3cccs3)C(c3ccccc3OC)C2)cc1OC (stereo not given) returned Cycloheximide cs -1, NS1 function inh -3%, Pf growth 48h inconclusive, Giardia FBPA inh -3%, Shiga toxin inh -1 and Pf growth 96h -22%.
O=C(NCCc1ccccc1)C1(S(=O)(=O)c2ccc(Cl)cc2)CC1 was read as Cycloheximide cs 1, NS1 function inh -7%, Pf growth 48h 18%, Giardia FBPA inh 9%, Shiga toxin inh 4 and Pf growth 96h 0%.
Cc1cccc(CN2CC34CCC(CC3S2(=O)=O)O4)c1 (stereo not given) was read as Cycloheximide cs 9, Giardia FBPA inh 11% and Shiga toxin inh 10.
`CCOc1ccc(NC(=O)CN2C(=O)NC(CCSC)C2=O)cc1` (stereo not given) gave Cycloheximide cs -3, Pf growth 48h -13%, Giardia FBPA inh 3%, Shiga toxin inh -15 and Pf growth 96h 8%.
`CCc1ccc(N2C(=O)NC(=O)/C(=C/c3cccn3CCOc3ccc(C(C)CC)cc3)C2=O)cc1` (stereo not given) gave Cycloheximide cs 77*, NS1 function inh -8%, Pf growth 48h 64%, Giardia FBPA inh 3%, Shiga toxin inh 121* and Pf growth 96h 144%.
Screening CCN1CCN(CC(=O)N2N=C(c3ccc(OC)cc3)CC2c2ccc(OC)cc2)C(=O)C1=O (stereo not given) returned Cycloheximide cs 7, Pf growth 48h inconclusive, Giardia FBPA inh 2%, Shiga toxin inh -6 and Pf growth 96h inconclusive.
`CCOC(=O)CCSc1nc(C)c2cc(OC)ccc2n1` gave Cycloheximide cs 51*, NS1 function inh 3%, Pf growth 48h 313%, Giardia FBPA inh -13%, Shiga toxin inh 80* and Pf growth 96h 443%.
Screening Cc1ccc(NS(=O)(=O)c2ccc(OCC(=O)Nc3cccc([N+](=O)[O-])c3)c(C)c2)cc1 returned Cycloheximide cs 0, NS1 function inh 7%, Pf growth 48h inconclusive, Giardia FBPA inh -10%, Shiga toxin inh -19 and Pf growth 96h 15µM*.
COC(=O)c1ccc(OCC2c3cc(OC)c(OC)cc3CCN2C(=O)C2CC2)cc1 (stereo not given) was read as Cycloheximide cs 2, NS1 function inh -5%, Pf growth 48h 12µM*, Giardia FBPA inh 0%, Shiga toxin inh 1 and Pf growth 96h inconclusive.
`N#Cc1ccccc1OCC(=O)Nc1nnc(C2CC2)s1` gave Pf growth 48h 154% and Pf growth 96h 15%.

Screening data deposited in PubChem by National Center for Advancing Translational Sciences (NCATS).
